Out of some 1,200 compounds screened, about 810 (68%) were called active. How the calls were made is not given here. The set was probably picked from earlier hits. These entries were drawn from the full list. Entries that show only a call come without a potency. Potency and affinity values are given separately.
Test: TRPM1 promoter luciferase signal decrease, dose response, MITF inhibitor project, cell-based, SK-MEL-5, cherry-picked, set 3 (AID 493073)
Settings: SK-MEL-5 TRPM1 promoter luciferase, 24 h; series mostly up to 35 µM

| Structure (SMILES) | outcome |
| --- | --- |
| COCCNC(=O)c1cc2sc3ccccc3c2s1 | inactive |
| FC(F)(F)Oc1ccc(-c2cn3cccnc3n2)cc1 | inactive |
| O=C(CNC(=O)c1ccc(Br)cc1)c1ccccc1 | inactive |
| Clc1ccccc1CSc1nnc(-c2ccncc2)o1 | inactive |
| Cc1ccc2nc(NC(=O)c3ccc(Br)o3)sc2c1 | inactive |
| Cc1ccc(C(=O)Nc2nc3ccc(Cl)cc3s2)o1 | inactive |
| O=C(Nc1nc2ccccc2s1)Nc1ccc(F)cc1F | inactive |
| COC(=O)c1ccc(COc2ccc(C)cc2[N+](=O)[O-])o1 | inactive |
| COc1ccc2oc3ccc(OC)cc3c(=O)c2c1 | inactive |
| Cc1cc(NC(=O)c2ccc(Cl)cc2Cl)no1 | inactive |
| O=C(Nc1cccnc1Cl)c1cc(-c2ccco2)on1 | inactive |
| CC1CCN(c2ccc(NC(=O)c3cccnc3)cc2)CC1 | inactive |
| NNC(=O)Cn1c(SCc2ccccc2)nc2ccccc21 | inactive |
| COC(=O)c1ccc(COc2ccc3c(c2)CCC3)o1 | inactive |
| O=C(Nc1nc2ccsc2c(=O)s1)C1CCC1 | inactive |
| O=C(O)C1CCN(C(=O)OCc2ccccc2)CC1 | inactive |
| Fc1ccccc1-c1nc(-c2ccncc2)no1 | inactive |
| Cc1ccc(-c2nc(-c3ccncc3)no2)cc1C | inactive |
| CCOc1ccccc1-c1nc(-c2ccc(C)nc2OC)no1 | inactive |
| Clc1ccc(-c2nc(-c3ccncc3)no2)c(Cl)c1 | inactive |
| O=C(Nc1ccc(Cl)cc1)C1C2CCCCC21 (stereo not drawn) | inactive |
| Cc1ccc(SCCC(=O)N2CCC(C)CC2)cc1 | inactive |
| N/C(=N\OC(=O)c1ccccc1Cl)c1cccc([N+](=O)[O-])c1 | inactive |
| N/C(=N\OC(=O)c1ccncc1)c1cccc([N+](=O)[O-])c1 | inactive |
| CCn1c(=O)c(C(=O)NCc2ccccc2Cl)c(O)c2ccccc21 | inactive |
| Cc1ccc(SCc2cn3cc(Cl)ccc3n2)cc1 | inactive |

| Structure (SMILES) | outcome |
| --- | --- |
| N/C(=N\OC(=O)c1cccc(F)c1)c1cccc([N+](=O)[O-])c1 | inactive |
| Cc1ccccc1OCc1nc2c3cnn(C)c3ncn2n1 | inactive |
| Cc1ccc(OCCNCc2ccccc2)c(C)c1 | inactive |
| CC(C)(C)c1ccc(OCCn2ccccc2=O)cc1 | inactive |
| COc1ccc(NC(=O)c2cc(-c3ccccc3Cl)on2)cc1 | inactive |
| O=C1c2ccccc2C(=O)N1CCOc1ccccc1 | inactive |
| CC(C)c1nnc(NC(=O)CCC2CCCCC2)s1 | inactive |
| CC(C)(C)C1CCC(OC(=O)CN2CCCCC2)CC1 (stereo not drawn) | inactive |
| COc1ccc(C2C(C#N)=C(N)Oc3c2oc(CO)cc3=O)cc1 (stereo not drawn) | inactive |
| O=C(Nc1ccc2ncccc2c1)c1ccccc1Br | inactive |
| CC(=O)c1ccc(N/C=C/C(=O)c2ccc(Br)cc2)cc1 | inactive |
| Oc1ccccc1/C=N/Nc1cccc2cccnc12 | inactive |
| Cc1ccc2nc(Cc3ccc(N)cc3)oc2c1 | inactive |
| CCOc1ccccc1NC(=O)C1C2CCC(O2)C1C(=O)O (stereo not drawn) | inactive |
| COc1ccc(-c2cc(-c3ccc(OC)c(OC)c3)n[nH]2)c(O)c1 | inactive |
| COc1ccc(C(=O)NCC(=O)c2ccccc2)cc1 | inactive |
| COc1ccc(C(=O)NCCSc2ccccc2C)cc1 | inactive |
| COc1cccc(CNc2nc3ccccc3n2C)c1O | inactive |
| Cc1cc(C)c2c(N)c(C(=O)N/N=C/c3ccccc3)sc2n1 | inactive |
| Cc1cc(C(F)(F)F)c2c(N)c(C(=O)Nc3cc(C)on3)sc2n1 | inactive |
| CCc1cc(C=NC2CCCCC2)c(O)s1 | inactive |
| Cc1ccccc1NCc1nc2ccccc2n1C | inactive |
| O=C(NCc1ccco1)c1ccc(COCC(F)(F)F)cc1 | inactive |
| CN(C)c1ccc(/C=C/c2cccc[n+]2[O-])cc1 | inactive |
| Cc1ccc(O)c(NC(=O)c2ccc3c(c2)C(=O)N(CC(C)C)C3=O)c1 | inactive |
| Clc1nccnc1N/N=C/c1ccc(Br)cc1 | inactive |

| Structure (SMILES) | outcome |
| --- | --- |
| COc1cccc(/C=N/NC(=O)c2cccs2)c1 | inactive |
| N/C(=N\OC(=O)Cc1cccs1)c1ccccc1 | inactive |
| COc1cccc(-c2ccc3c(N)c(C(=O)NC4CC4)sc3n2)c1 | inactive |
| O=C(NC1CCCCC1)c1cc2cc(Br)ccc2o1 | inactive |
| O=C(NC1CCCCCC1)c1cc2ccccc2oc1=O | inactive |
| N#C/C(C(=O)c1ccccc1)=C1/CCCCCN1 | inactive |
| CCOc1ccc(N=C(C)C2=C(O)c3ccccc3C2=O)cc1 | inactive |
| Cn1c(COc2ccccc2Br)nc2ccccc21 | inactive |
| NC(=O)c1c(NC(=O)c2cccnc2)sc2c1CCCCC2 | inactive |
| Cc1ccc(COc2ccc(C)nc2[N+](=O)[O-])cc1 | inactive |
| CCOc1cc(/C=N/N=C(N)N)ccc1OCc1ccc(Cl)cc1 | inactive |
| O=C(Nc1ccc(Cl)cc1)N1CC=CCC1 | inactive |
| CC(C)(CO)NC(=O)c1ccc2nc(Cc3cccc(Cl)c3)oc2c1 | inactive |
| Cc1ccc(C(=O)c2coc3ccc(O)c(Cl)c23)cc1 | inactive |
| OCc1ccc(N=Nc2ccccc2)cc1 | inactive |
| Cc1ccc(OCCCCN2CCCCC2)c(Br)c1 | inactive |
| O=C(Cc1cccs1)NCc1ccc(Cl)cc1Cl | inactive |
| O=C(CCC(=O)c1ccc[nH]1)c1ccc(Cl)cc1 | inactive |
| COc1nc(NC2CCCCC2)nc(NC(C)(C)C)n1 | inactive |
| C#Cc1cccc(NC(=O)CSc2nnc(-c3ccc(C(F)(F)F)cn3)o2)c1 | inactive |
| Cn1c(COc2ccccc2)nc2ccccc21 | inactive |
| COc1ccc(NCc2nc3ccccc3n2C)cc1 | inactive |
| COc1cc(CN2CCC(C(=O)NCCC(C)C)CC2)ccc1OCc1ccccc1 | inactive |
| COc1cccc(/C=C/C(=O)c2ccc3c(c2)OCCO3)c1OC | inactive |
| COc1ccc(C(=O)Nc2ccc3c(c2)OCCO3)cc1Br | inactive |
| COc1ccc(N(CC(=O)NCC2CCCO2)S(=O)(=O)c2ccccc2)cc1OC (stereo not drawn) | inactive |

| Structure (SMILES) | outcome |
| --- | --- |
| CC(=O)Nc1cccc(-c2nnc(-c3ccccc3)o2)c1 | inactive |
| O=C(CN1CCCCC1)Nc1scc2c1c(=O)oc1ccccc12 | inactive |
| CCN(CC)CCNC(=O)C1CCN(S(=O)(=O)c2c(C)noc2/C=C/c2ccccc2F)CC1 | inactive |
| Cc1cc(/C(N)=N/OC(=O)Nc2ccc(Cl)cc2)no1 | inactive |
| Cc1cccc(NC(=O)c2cnn(-c3ccccc3)c2C)c1C | inactive |
| Cc1ccsc1C(=O)OCC(=O)Nc1sccc1C(N)=O | inactive |
| CCCCC(=O)N/C(N)=N/c1nc2ccccc2o1 | inactive |
| Cc1ccc(-c2nc(C#N)c(NCc3ccco3)o2)cc1 | inactive |
| Cc1cccc(-c2nc(C#N)c(NCc3ccco3)o2)c1 | inactive |
| O=C(NCC1CCCO1)c1cc(-c2ccc(Cl)cc2Cl)on1 (stereo not drawn) | inactive |
| O=C(Nc1ccc2nn(-c3ccccc3)nc2c1)c1ccco1 | inactive |
| CNc1oc(/C=C/c2cccc(OC)c2)nc1C#N | inactive |
| Cc1cc(Cl)ccc1NC(=O)c1ccc2c(c1)OCO2 | inactive |
| CC(C)C(=O)Nc1cccc(NC(=O)c2cc3ccccc3o2)c1 | inactive |
| O=C1CN(c2ccccc2)C(=S)N1C(=O)c1ccc(Br)cc1 | inactive |
| N=c1n(CC(=O)c2ccc([N+](=O)[O-])cc2)c2ccccc2n1Cc1ccc(Cl)cc1 | inactive |
| Cc1c(C=O)c2cc(OCc3ccccc3)ccc2n1C | inactive |
| CC1CCCC(C)N1CCCNC(=O)c1cc2c(s1)-c1ccccc1OC2 (stereo not drawn) | inactive |
| COc1ccccc1/C=C/C=N/NC(=O)c1cccs1 | inactive |
| Cc1ccc(SCCSc2ncccn2)cc1 | inactive |
| Nc1c(-c2ccccc2)cnc2c(-c3ccccc3)cnn12 | inactive |
| CC(C)(C)c1cc(NCCCn2ccnc2)n2ncc(-c3ccccc3)c2n1 | inactive |
| c1cc(CSc2nnc(-c3ccc4c(c3)OCO4)o2)ccn1 | inactive |
| O=C(Nc1nc2ccccc2s1)c1ccccc1[N+](=O)[O-] | inactive |
| COc1cc(SC)ccc1C(=O)NCCOc1ccccc1Cl | inactive |
| Cc1ccc(NC(=O)Nc2ccccc2)nc1 | inactive |

| Structure (SMILES) | outcome |
| --- | --- |
| Cc1cnn(C(=S)NCCc2ccccc2)c1 | inactive |
| COc1ccc(C)c2sc(N(CCN(C)C)C(=O)/C=C/c3cccs3)nc12 | inactive |
| CN(C)CCCN(C(=O)CCc1ccccc1)c1nc2ccc(Br)cc2s1 | inactive |
| O=C(CSC(=S)N1CCCCC1)c1c(F)cccc1F | inactive |
| COC(=O)c1c(C)[nH]c(/C=N/Nc2ccccc2)c1C | inactive |
| COc1ccc(CNC(=O)CN2C(=O)C3C4C=CC(C4)C3C2=O)cc1 (stereo not drawn) | inactive |
| COc1cc(CN2CCC(C(N)=O)CC2)ccc1OCc1ccccc1 | inactive |
| O=C(Nc1cc2c(cc1Cl)OCCO2)c1ccco1 | inactive |
| CCOC(=O)c1sc(-c2ccccc2)cc1N | inactive |
| Cc1nn2c(N)c(-c3ccccc3)cnc2c1-c1ccccc1 | inactive |
| CC(=O)Nc1cccc2c1Cc1ccccc1-2 | inactive |
| CN(C)CCNC(=O)COc1ccc(C23CC4CC(CC(C4)C2)C3)cc1 | inactive |
| Cc1ccc(-n2ncc3c(SCC(N)=O)ncnc32)cc1C | inactive |
| Cn1c(/C=C/c2ccc(Cl)cc2)nc2ccccc2c1=O | inactive |
| Cc1ccc(OCC(=O)Nc2ccccc2F)cc1 | inactive |
| Fc1cccc(Cl)c1CSc1nnc(-c2ccncc2)o1 | inactive |
| CSc1nc(N)n2nc(-c3ccc(Cl)cc3)cc2n1 | inactive |
| COc1ccc(NC(=O)Nc2ccc(F)c(F)c2)c(OC)c1 | inactive |
| O=[N+]([O-])c1ccccc1OCCOc1ccccc1[N+](=O)[O-] | inactive |
| O=C(CCCc1ccccc1)N1CCN(C2CCCCC2)CC1 | inactive |
| O=C(c1cc2ccccc2oc1=O)N(Cc1ccccc1)C1CCS(=O)(=O)C1 (stereo not drawn) | inactive |
| c1ccc(OCc2nc3ccccc3[nH]2)cc1 | inactive |
| N=C1C(c2nc3ccccc3[nH]2)=C(O)CN1C1CCCCC1 | inactive |
| Cc1c(C(=O)N(CCO)Cc2ccccc2)oc2c(F)cccc12 | inactive |

From PubChem BioAssay AID493073 (Broad Institute, 2011)
